Rows were chosen to be rich in hits. Some 11% of all compounds tested hit in one or more screens of this group.
AmpC no deterg: inhibitors of E. coli AmpC beta-lactamase without detergent | P00811 | AmpC nitrocefin hydrolysis, absorbance 480 nm, 0.0001% Triton | Potency, µM (top dose mostly 57.1 µM), for the others: top-dose activity change, negative = inhibition, most hits filed as inhibitors | 0.52% of 330,000 active | AID 485341;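 note: plate controls were no compound for no effect and no enzyme for full effect; nearly all actives have a fitted effect of over 20% in size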
Target sequence (P00811 whole entry, looked up): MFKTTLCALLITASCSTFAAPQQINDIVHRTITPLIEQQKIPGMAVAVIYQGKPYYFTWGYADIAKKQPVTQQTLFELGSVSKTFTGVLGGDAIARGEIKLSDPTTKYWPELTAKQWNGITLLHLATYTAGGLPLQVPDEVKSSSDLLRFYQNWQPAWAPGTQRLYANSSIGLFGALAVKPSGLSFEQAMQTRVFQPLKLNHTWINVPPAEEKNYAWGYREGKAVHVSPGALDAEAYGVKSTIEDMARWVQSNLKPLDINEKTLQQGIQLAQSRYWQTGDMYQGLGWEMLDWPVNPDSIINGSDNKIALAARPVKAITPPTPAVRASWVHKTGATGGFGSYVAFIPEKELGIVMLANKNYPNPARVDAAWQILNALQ
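20 mM phosphate pH 7.0 + 0.01% (detergent screen) or 0.0001% Triton X-100; 5.3 nM AmpC reagent; cpd preinc 15 min RT; nitrocefin (800 uM stock) to start; A480 q20 s × 4 min; Activity was normalised to no-enzyme and no-compound control wells.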
AMA1-RON2 inh: disrupts binding of P. falciparum AMA1 to RON2; AlphaScreen AMA1-biotinylated RON2 peptide binding; Potency, µM (doses to about 58.2 µM), for inactives: at the highest dose activity change, negative = inhibition, hits mostly inhibitors; 0.2% of 360,000 active; AID 720542;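 note: 0% = vehicle wells and -100% = peptide control; nearly all actives have a fitted effect of over 45% in size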
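AMA1 (3D7) with his tag at 25 nM final met compounds first, then biotinylated RON2 peptide at 25 nM; detection used donor plus acceptor beads, 10 µg/mL apiece, read by AlphaScreen after 30 min at room temperature.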
AmpC detergent: inhibitors of E. coli AmpC beta-lactamase with detergent; Potency, µM (doses to about 114 µM), for the others: at the highest dose activity change, negative = inhibition, hits mostly inhibitors; P00811; 0.041% of 370,000 active; AID 485294; AmpC hydrolysis of nitrocefin, absorbance 480 nm, 0.01% Triton;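 note: 0% = no-compound wells and -100% = no-enzyme wells; nearly all actives have a fitted effect of over 25% in size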
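AmpC (5.3 nM in the dispensed reagent) in 20 mM phosphate pH 7.0 with 0.01% (detergent screen) or 0.0001% Triton X-100 was preincubated with compounds for 15 min at room temperature. Nitrocefin was then added from an 800 uM solution, and hydrolysis was followed at 480 nm.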
HCV inh: blocks hepatitis C virus; Potency, µM (top dose mostly 41.8 µM), for the others: at the top dose activity change, negative = inhibition, most hits filed as inhibitors; Huh7.5.1 HCVcc-Cre infection, luciferase reporter, 44 h; 3.4% of 340,000 active
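Compounds are dispensed onto cells plated 4 h earlier at 1,000 per well, with HCVcc-Cre virus (about 0.5 moi) added next. Following 44 h of culture, luminescent signal is measured for 15 sec after 15 min with substrate at room temperature.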
Pf growth 96h: inhibits malaria parasite growth, 96 h. 6.9% of 320,000 active. Potency, µM (doses to about 28.7 µM), for the others: top-dose activity change, negative = inhibition, hits mostly inhibitors. P. falciparum luciferase reporter growth, 96 h
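96 h incubation, 37 C, 5% CO2, of luciferase-reporter P. falciparum-infected RBCs (2% hematocrit, 0.05% parasitemia final) with test compounds; endpoint luminescence.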
Pf growth 48h: inhibits P. falciparum growth in the first generation, 48 h; P. falciparum luciferase growth in erythrocytes, 48 h; Potency, µM (titrated, usually from 28.7 µM), for inactives: at the highest dose activity change, negative = inhibition, hits mostly inhibitors; 5.9% of 310,000 active
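Luciferase-expressing parasites in RBCs, 2% Hct / 0.1% parasitemia final; RPMI 1640 + 0.5% Albumax; 37 C, 5% CO2, one generation; luminescence read-out, lower signal = inhibition.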
* = called active by the depositor; u = inconclusive; x = no result given; [ ] = remark or other dose. Calls come from the whole dose curve; as a rule, active = well fitted curve in the direction sought with a large enough effect; inconclusive = small, poorly fitted or top-dose-only effect, or another doubt; inactive = no such curve, though single readings can be large; an effect the other way counts as inactive or inconclusive. Unless noted, % is set by controls: 0 for no effect and ±100 for the full control effect; potency is the fitted concentration of half-maximal effect.

SMILES | AmpC no deterg | AMA1-RON2 inh | AmpC detergent | HCV inh | Pf growth 96h | Pf growth 48h
CCOC(=O)/C(=C\c1ccccc1)C(=O)CCN1CCOCC1 | x | 4% | x | 10µM* | x | x
O=C(/C=C/c1cccs1)Nc1ccc(N2CCOCC2)c(S(=O)(=O)Nc2ccccc2Cl)c1 | u | 7% | -11% | u | u | u
OC(COc1ccc(OCC(O)CN2CCCCC2)cc1)CN1CCCCC1 (centres undefined) | -21% | 40% | u | u | -26% | u
O=C(/C=C/c1ccc(Cl)cc1)c1cccnc1 | -17% | -24% | -17% | 12% | u | x
COc1ccc(C2CC(=O)c3c(C)nc(N4CCN(C=O)CC4)nc3C2)c(OC)c1 (centres undefined) | x | x | -2% | x | x | x
O=C(Nn1cc(C(=O)Nc2ccccc2F)c2ccccc2c1=O)c1cnccn1 | -14% | 21% | -2% | -24% | u | 4.1µM*
Cc1ccc(N2CC(c3nc(-c4ccc(Cl)cc4)no3)CC2=O)cc1F (centres undefined) | x | x | 21% | x | x | x
N=C1/C(=C/c2ccc(-c3cccc(C(=O)O)c3)o2)C(=O)N=C2SC=C(c3ccccc3)N12 | -31% | u | 50µM* | 5% | u | 11%
Cn1c(SCC(=O)NCCN2C(=O)CSC2=O)nc2ccccc2c1=O | -3% | -7% | -12% | -1% | 9% | 6%
O=C1c2ccccc2CCC12N=NCC2c1ccc(Cl)cc1 (centres undefined) | -31% | -10% | -1% | -17% | u | 10µM*
O=C(Nc1ccc(F)cc1)c1cccn1-c1nnc(N2CCCCC2)s1 | x | x | 2% | x | x | x
COc1ccccc1CNC(=O)C1CCN(S(=O)(=O)c2ccc3c(ccn3C)c2)CC1 | x | x | 9% | x | x | x
CCCN1C(=O)/C(=C\c2ccncc2)SC1=Nc1ccccc1 | 132% | -15% | 5% | -18% | u | 12µM*
CC1CCCCN1C(=O)c1ccccc1NC(=O)c1ccco1 (centres undefined) | -16% | 6% | 11% | -13% | 10µM* | 4%
O=C1Nc2ccccc2C1(O)Cc1ccncc1 (centres undefined) | -8% | 7% | 2% | 9% | 9.3µM* | 12%
CC1CCCCN1c1nnc(NC(=O)c2cc(-c3ccc(Br)cc3)on2)s1 (centres undefined) | 40µM* | 109% | u | -7% | -21% | 3%
Cc1cccc(NC(=O)C(Cc2ccccc2)NS(=O)(=O)c2ccc3c(c2)c(=O)n(C)c(=O)n3C)c1 (centres undefined) | x | x | 13% | x | x | x
Cc1cccc(C(=O)N2CCCC(c3nc(-c4ccc(F)cc4)no3)C2)c1 (centres undefined) | 68% | 4% | u | 13µM* | u | -2%
COCCn1c(C)cc(C(=O)COc2ccc(N(C)S(=O)(=O)c3ccc(C)cc3)cc2)c1C | 58% | -28% | -6% | u | u | 9.3µM*
CN(C(=O)COc1cc(=O)n(C)c2ccccc12)c1ccc(Cl)cc1 | 59% | -21% | 2% | -20% | u | x
COc1ccccc1CNC(=O)COC(=O)c1c(C)nn(-c2ccccc2)c1Cl | 36% | 2% | 1% | 11µM* | u | -13%
CCCCC#Cc1ccc(C(=O)NNC(=O)Nc2cc(Cl)cc(Cl)c2)o1 | 14µM* | 125% | 5% | 0% | 27% | -1%
COCCN(CCOC)c1cc(C)c(C#N)c2nc3ccccc3n12 | -10% | -5% | 0% | -25% | 10µM* | u
Nc1ccc(N=Nc2ccccc2O)c(N)c1 | x | 0% | x | -16% | x | x
CCCCc1cc(=O)oc2cc(C)cc(OC(C)C(=O)NCC3CCC(C(=O)O)CC3)c12 (centres undefined) | -21% | 10% | u | u | 9.3µM* | u
SMILES | AmpC no deterg | AMA1-RON2 inh | AmpC detergent | HCV inh | Pf growth 96h | Pf growth 48h
O=C(NCCN1CCCC1)c1ccc(Cn2c(=S)[nH]c3cc4c(cc3c2=O)OCO4)cc1 | 11% | 43% | u | u | x | u
CCOc1ccc2[nH]c3c(N4CCc5ccccc5C4)ncnc3c2c1 | -17% | u | 14% | -79% | 13µM* | u
Cc1c(NC(C)C)c(=O)n(-c2ccccc2)n1C | -6% | 12% | -2% | 0.56µM* | 24% | 10%
CCCC(=O)Nc1c(C(=O)OCC)[nH]c2ccccc12 | 20µM* | 0% | 5% | -11% | u | 42%
CCOc1ccccc1NC(=O)C1CCN(S(=O)(=O)c2c(C)noc2/C=C/c2ccco2)CC1 | x | x | 4% | x | x | x
O=C(CSCc1cc(=O)n2nc(C3CC3)sc2n1)Nc1ccccc1Cl | -19% | -3% | 0% | 3% | 3.3µM* | u
CCc1nnc(NC(=O)c2ccc(C)o2)s1 | -17% | -13% | -4% | 6% | 53% | 82%
Cc1ccccc1NC(=O)C(C)N1C(=O)c2ccccc2C1=O (centres undefined) | -1% | 43% | -1% | 12% | 2.9µM* | -11%
CCN(CC)CCNC(=O)c1cn(CC)c2ccc(S(=O)(=O)N3CCc4ccccc4C3)cc2c1=O | -3% | -7% | 3% | u | 1µM* | u
N=c1n(CC(=O)c2cccc([N+](=O)[O-])c2)c2ccccc2n1Cc1ccccc1 | -38% | 4% | -15% | u | 15% | u
CCC(=O)N1CCc2cc(S(=O)(=O)NCCN3CCC(C)CC3)ccc21 | -12% | 15% | 2% | -9% | 1.7µM* | x
Cc1cc(C)c(C#N)c(Nc2ccccc2)n1 | -19% | 30% | u | -11% | u | 9%
Cc1c(OCC(=O)NCCCN2CCOCC2)ccc2c1oc(=O)c1ccccc12 | -11% | 0% | -7% | 5% | u | u
O=C(Nc1ccccc1F)c1ccc(O)c2ncccc12 | -32% | x | -14% | x | 1.5µM* | 4.1µM*
COc1ccc(-n2c(C)nc(=O)c(-c3ccccc3)c2C)cc1 | -8% | -10% | -9% | 7% | 9.3µM* | -19%
CCOC(=O)CC(NC(=O)c1cccc2c1C(=O)N(Cc1cccnc1)C2)c1ccc(OC(C)C)cc1 (centres undefined) | 203% | 32% | 0% | -5% | u | 9.3µM*
COc1ccccc1CNC(=O)CCSCc1cccc(Cl)c1 | -15% | 6% | -5% | 13% | 1.2µM* | 3%
Cc1ccc(CNC(=O)c2cc3c(=O)n4cccc(C)c4nc3s2)cc1 | x | x | 20% | x | x | x
c1ccc2c(c1)CCN(c1ncnc3nc[nH]c13)C2 | -22% | 31% | -7% | 1% | u | 4%
COc1ccc(NC(=O)N2CCCC(c3nc(-c4ccc(OC)cc4)no3)C2)cc1 (centres undefined) | 0% | 2% | 2% | 22µM* | 19% | 44%
COc1ccc(CCC(=O)Nc2ccc(OC)c(S(=O)(=O)N3CCCCC3)c2)cc1OC | -11% | 2% | 7% | 10µM* | u | u
